# Results published in PubChem BioAssay.
# Potency and affinity values are given separately. Active and inactive are the calls of the source. Entries that show only a call come without a potency. The rule behind the calls is not given here.
# Assay: HepG2 cell cytotoxicity, dose response, cytotoxicity control, plate reader, cherry-pick, antagonist series (AID 743416)
# Conditions: series mostly up to 26 µM
row,Compound,outcome
1,CCOC(=O)Nc1ccc(N2CCOCC2)c(S(=O)(=O)Nc2ccc(Cl)cc2)c1,inactive
2,COc1ccc(NC(=O)N(C)C[C@@H]2OCCCC[C@H](C)Oc3ccc(NC(=O)NC4CCCCC4)cc3C(=O)N([C@H](C)CO)C[C@@H]2C)cc1,inactive
3,COc1ccc(S(=O)(=O)Nc2ccc3c(c2)C(=O)N([C@H](C)CO)C[C@H](C)[C@H](CN(C)S(=O)(=O)c2ccc(F)cc2)OCCCC[C@@H](C)O3)cc1,inactive
4,C[C@@H]1CN([C@@H](C)CO)C(=O)c2cc(NS(C)(=O)=O)ccc2O[C@@H](C)CCCCO[C@@H]1CN(C)Cc1ccc(C(F)(F)F)cc1,inactive
5,C=CCNC(=O)c1c(Cl)nc(C)c([N+](=O)[O-])c1C,inactive
6,COc1ccc(S(=O)(=O)N2CCCCN3[C@H](CO)[C@H](c4ccc(-c5cccnc5)cc4)[C@@H]3C2)cc1,inactive
7,Cc1ccc2nc(NC(=O)CCCC(=O)O)sc2c1,inactive
8,Cc1cc(C(=O)COC(=O)c2cccn2C)c(C)n1Cc1ccco1,inactive
9,O=C(O)c1ccc(N/N=C/c2ccc3ncccc3c2)cc1,inactive
10,C[C@H](CO)N1C[C@H](C)[C@H](CN(C)C(=O)Nc2ccc(F)cc2)OCCCC[C@H](C)Oc2ccc(NC(=O)NC3CCCCC3)cc2C1=O,inactive
11,C[C@H](CO)N1C[C@H](C)[C@H](CN(C)Cc2ccccc2)Oc2c(NS(=O)(=O)c3cn(C)cn3)cccc2C1=O,inactive
12,O=C(NCCc1ccccc1)c1ccc2c(c1)OCO2,inactive
13,CCN(CC)S(=O)(=O)c1cc(C(=O)OCC(=O)Nc2ccc(-c3nc4ccc(C)cc4s3)cc2)ccc1F,inactive
